Methyltransferases = Primary Screen for Target Class Profiling of Small Molecule Inhibitors of Methyltransferases; purified enzyme, MTase-Glo SAH luminescence; hits give low values; calls only at 40 µM; 25,000 compounds, 3.9% hits; AID 1745853, 2022; call rule not given here
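Each enzyme was assayed with SAM and its substrate. SAH formation detected by MTase-Glo luminescence; single-point 40 uM screen[…].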
Starred values were filed as active, the others as inactive; i = inactive; + = active, no number; ! = a repeat was not active. Many of the other results were omitted from the sample, so hits are more common in it than they were. On the % scale 0 is the no-effect control and ±100 the full control effect.

SMILES	Methyltransferases
O=C1NCCN1C1CCN(Cc2cccnc2)CC1	i
COc1ccccc1C(=O)Nc1ccc2c(c1)C(=O)N(C)C1=NCCN12	i
COc1ccc(NC(=O)CSc2nnc3n(Cc4ccc(C)cc4)c(=O)c4ccccc4n23)cc1	i
CNc1cc2c(Nc3cccc(Br)c3)ncnc2cn1	+
COc1ccccc1CNC(=O)C1(C)Cn2c(cc3ccccc32)C(=O)N1Cc1cccc(F)c1 (stereo not drawn)	i
CNC(=O)c1ccccc1Nc1nc(Nc2ccc(N3CCNCC3)cc2)ncc1Cl	+
O=C(CCCc1nnc2n3nc(-c4ccccc4)nc3c3ccccc3n12)NCc1ccccc1	i
O=C(Cn1ccc2cc(S(=O)(=O)N3CCCCC3)ccc21)NCCCN1CCOCC1	i
COc1ccc(/C=C/C(=O)O[C@@H]2[C@@H](O[C@@H]3O[C@H](CO)[C@@H](O)[C@H](O)[C@H]3O)[C@@H](O)[C@H](O[C@H]3C4C=CO[C@@H](O[C@@H]5O[C@H](CO)[C@@H](O)[C@H](O)[C@H]5O)C4[C@@]4(CO)O[C@@H]34)O[C@H]2C)cc1 (stereo partly drawn)	i
O=C1Nc2ccc(-c3ccsc3)cc2C(=O)N2CCN(C(=O)CO)C[C@H]12	i
CCc1ccc(CN2C(=O)c3c(C(=O)OC)ncn3CC2(C)C(=O)NC2CCCC2)cc1 (stereo not drawn)	i
COc1cc(O)cc(O[C@@H]2O[C@H](CO)[C@@H](O[C@@H]3OC[C@](O)(CO)[C@H]3O)[C@H](O)[C@H]2O)c1OC	i
Nc1c(S(=O)(=O)O)cc(Nc2ccc(Nc3nc(Cl)nc(Nc4ccc(S(=O)(=O)O)cc4)n3)c(S(=O)(=O)O)c2)c2c1C(=O)c1ccccc1C2=O	+
C[C@](N)(Cc1ccc(O)c(O)c1)C(=O)O	+
CCCn1c(=O)c2cc(Cl)ccc2n2c(SCC(=O)Nc3ccc(F)cc3)nnc12	i
O=C(CCc1nnc2n(Cc3ccccc3Cl)c(=O)c3ccccc3n12)NCc1cccnc1	i
N.N.O=C(O)C1(C(=O)O)CCC1.[Pt+2]	+
Oc1ccc(C2CNCc3sccc32)cc1O (stereo not drawn)	+
CSc1ccc(CNC(=O)c2cc3n(n2)CC(C)(C(=O)NC2CCCCC2)N(C)C3=O)cc1 (stereo not drawn)	i
CC(C)CCn1c(=O)c2ccc(C(=O)NC3CCCC3)cc2n2c(=O)n(Cc3ccccc3)nc12	i
O=C(O)/C=C/c1ccc(O)c(O)c1	i
COc1cc2nc(N3CCN(C)CC3)nc(NC3CCN(Cc4ccccc4)CC3)c2cc1OC	+!
COc1cc2c(cc1OC)CN(CCc1ccc(NC(=O)c3cc(OC)c(OC)cc3NC(=O)c3cnc4ccccc4c3)cc1)CC2	i
CN(Cc1ccccc1)C(=O)CN(C)S(=O)(=O)c1ccc2[nH]c3c(c2c1)CCCC3	i
CC(=O)Nc1c2n(c3ccc(F)cc13)CC(C)(C(=O)NCCC(C)C)N(Cc1ccco1)C2=O (stereo not drawn)	i
SMILES	Methyltransferases
CC1CCN(CCCNC(=O)CCc2nnc3n(Cc4ccccc4)c(=O)c4ccccc4n23)CC1	+
Cn1c(=O)c(-c2c(Cl)cccc2Cl)cc2cnc(Nc3ccc(N4CCOCC4)cc3)nc21	i
COC(=O)c1ccc(NCC2=CC(C)(C)COc3ccc(OC)cc32)cc1	i
CCCn1c(=O)c2ccc(C(=O)NC3CCCCC3)cc2n2c(=O)n(CC(=O)c3ccc(C)cc3C)nc12	i
COc1ccc(-c2cnc3ccc(NCc4ccc(S(N)(=O)=O)cc4)nn23)cc1OC	+
O=C(CN1CC2CC(C1)[C@H]1CCCC(=O)N1C2)N1CCN(c2ccc(Cl)cc2)CC1 (stereo partly drawn)	i
CCCN1C(=O)c2c(C(=O)NCc3ccc(OC)cc3)ncn2CC1(C)C(=O)NCCC(C)C (stereo not drawn)	i
CC1CCCC(NC(=O)CCn2ccc3cc(S(=O)(=O)N4CCCC4)ccc32)C1C (stereo not drawn)	i
CCN1C(=O)c2cc(C(=O)Nc3cccc(Cl)c3)nn2CC1(C)C(=O)NC1CCCC1 (stereo not drawn)	i
CCOc1cc(CNC(=O)c2cc3n(n2)CC(C)(C(=O)NCc2ccccc2)N(C)C3=O)ccc1OC (stereo not drawn)	i
O=c1c2ccccc2n2c(-c3ccccc3F)nnc2n1Cc1ccc(F)cc1	i
CC1CCC(N2C(=O)c3cc4sccc4n3CC2(C)C(=O)NC2CCCCC2)CC1 (stereo not drawn)	i
CCCn1c(=O)c2ccc(C(=O)NC(C)C)cc2n2c(=O)n(CC(=O)Nc3ccc(C)c(F)c3)nc12	i
O=C(Nc1ccncc1)c1cc([N+](=O)[O-])ccc1Cl	i
COc1ccc(-c2cc3n(n2)CC(C)(C(=O)NC2CCCCC2)N(Cc2cccc(F)c2)C3=O)cc1 (stereo not drawn)	i
CCc1ccccc1N1C(=O)Cn2cccc2C1C(=O)NC1CCCCC1C (stereo not drawn)	i
COC(=O)C1=COC(OC2OC(CO)C(O)C(O)C2O)C2C1C=CC2(O)CO (stereo not drawn)	i
Cc1ccc(CNC(=O)C2(C)Cn3nc(C(=O)NCc4cccs4)cc3C(=O)N2C)cc1 (stereo not drawn)	i
COc1cc(-c2ccc(O)cc2)c(OC)c(O)c1C1=CC(=O)OC1CC(=O)O (stereo not drawn)	i
CC(C)Cn1c(=O)c2cc(F)ccc2n2c(SCC(=O)NCc3ccccc3Cl)nnc12	i
O=C1COc2ccc(N3CCOCC3)nc2CN1Cc1ccc(F)cc1	i
CCCn1c(=O)c2cc(F)ccc2n2c(SCC(=O)Nc3ccc(Cl)cc3)nnc12	i
CCOC(=O)c1cc2n(n1)CC(C)(C(=O)NCc1ccccc1OC)N(c1ccccc1CC)C2=O (stereo not drawn)	i
Cc1ccc(NS(=O)(=O)c2cc3[nH]c(=O)[nH]c3cc2C)cc1Cl	i
COC(=O)C1=CO[C@@H](O[C@@H]2O[C@H](CO)[C@@H](O)[C@H](O)[C@H]2O)[C@@H]2[C@@H](CO)[C@@H](O)C(O)[C@H]12 (stereo partly drawn)	i
CC(C)NC(=O)c1ccc2c(=O)nc3c(-c4ccccc4)n[nH]n3c2c1	i
Cc1ccc(Cn2c(=O)c3ccc(C(=O)NC(C)C)cc3n3c(=O)n(Cc4ccccc4C)nc23)cc1	i
Cc1cc(N2CCN(Cc3nnc(C4CC(N)C4)n3C)CC2)cc(C)n1 (stereo not drawn)	i
Cn1c(=O)n(C)c2cc(S(=O)(=O)N3CCN(C4CCCCC4)CC3)ccc21	+
